Laboratory results taken from PubChem BioAssay (NCATS).
Results filed as inconclusive are left out. A number with no mark means an inactive call. The source made the active and inactive calls. Calls come from the whole dose curve; as a rule, active = well fitted cell-killing curve with a large enough effect; inconclusive = small, poorly fitted or top-dose-only effect, or effect the other way; inactive = flat fitted curve, though single readings scatter.

system: PA-1; assay: Primary qHTS to identify gynecologic anti-cancer compounds using libraries of approved drugs and bioactive compounds (AID 1345084); conditions: Gynecologic cancer cell panel viability, ATPlite luminescence, 48 h; series mostly up to 57.5 µM; activity change, negative = cytotoxicity: at the top concentration; note: nearly all actives have a fitted effect of over 55% in size
How it was run: (§1)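 ATP-based viability (ATPlite), 1,000 cells/well, 16 h pre-incubation, 48 h compound at 37 C, 5% CO2, 15 min RT before read.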
% is set by controls: 0 for no effect and ±100 for the full control effect; potency is the fitted concentration of half-maximal effect.

Row | SMILES | activity change, negative = cytotoxicity
1 | C#Cc1ccc(-c2ccccc2F)cc1 | 6.36%
2 | NS(=O)(=O)c1cc(C(=O)NN2C[C@H]3[C@H]4CCC(C4)[C@H]3C2)ccc1Cl | 2.47%
3 | Cc1[nH]cnc1-c1ccc(Cl)cc1 | -3.02%
4 | c1ccc2c(c1)CCc1ccccc1N2 | 25.6%
5 | COC(=O)c1cc(S(N)(=O)=O)ccc1OC | 14%
6 | CCOc1ccccc1OCC1CNCCO1 (centres undefined) | -0.323%
7 | O=C(C1CCCCC1)N1CC(=O)N2CCCc3ccccc3C2C1 (centres undefined) | -0.0397%
8 | CCn1ccc(NS(=O)(=O)c2ccc(N)cc2)nc1=O | 10.1%
9 | CSCC[C@H](NC(=O)[C@H](Cc1c[nH]c2ccccc12)NC(=O)CCNC(=O)OC(C)(C)C)C(=O)N[C@@H](CC(=O)O)C(=O)N[C@@H](Cc1ccccc1)C(N)=O | 8.86%
10 | O=C(O)C(=O)Nc1cccc(-c2nn[nH]n2)c1 | 18.6%
11 | COc1ccc(CCC(C)=O)cc1 | 0.0732%
12 | COc1cc(S(N)(=O)=O)cc(C(=O)O)c1OC | 0.506%

system: SKOV3; assay: as above; conditions: Gynecologic cancer cell panel viability, ATPlite luminescence, 48 h; series mostly up to 57.5 µM; activity change, negative = cytotoxicity: at the top concentration
How it was run: as §1

Row | SMILES | activity change, negative = cytotoxicity | Potency
13 | COCCc1ccccn1 | -4.95% | –
14 | OC1(c2ccccc2)CCNCC1 | 6.66% | –
15 | O=C1NC(c2ccccc2)(c2ccccc2)C(=O)N1COP(=O)(O)O | -2.94% | –
16 | COC(=O)c1cc(Cl)ccc1OC | 14.2% | –
17 | COC(=O)CCCCC(CCSS/C(CCO)=C(\C)N(C=O)Cc1cnc(C)nc1N)SC(C)=O (centres undefined) | 10.8% | –
18 | COc1ccc2nc(SCc3ncc(C)c(OC)c3C)[nH]c2c1 | -13.6% | –
19 | Cc1ccc(C(C)OC(=O)C2(C)CCC(C(=O)O)C2(C)C)cc1 (centres undefined) | -1.77% | –
20 | CN(C)CCN1CCN(c2cccc(Cl)c2)C1=O | -0.788% | –
21 | CCOC(=O)C(=O)CCCCCCl | 21.8% | –
22 | CCOC(=O)Oc1ccc(CCNC(=O)[C@H](CCSC)NC(C)=O)cc1OC(=O)OCC | -2.32% | –
23 | COC(=O)c1cc(Cl)c(NC(C)=O)cc1OC | 10.9% | –
24 | CCN1CCN(c2cc(-c3ccc(F)cc3)c3c(n2)CCCCCC3)CC1 | 0.967% [at 25.3 µM] | –
25 | CCCc1ncc(C(=O)O)s1 | 1.53% | –
26 | Cc1coc2ccccc2c1=O | 0.303% | –
27 | O=C1CC2(CCCC2)CC(=O)N1 | 4.08% | –
28 | COC(=O)/C=C\C(=O)OC | -11.8% | –
29 | C#CC(C)(CC)OC(=O)c1ccccc1C(=O)O (centres undefined) | -0.532% | –
30 | O=C(O)Cn1c(=O)n(Cc2ccc(Br)cc2F)c(=O)c2ccc(Cl)cc21 | 23.4% | –

Row | SMILES | activity change, negative = cytotoxicity | Potency
31 | CN1CCN(N)CC1 | 0.528% | –
32 | CC(CC(C#N)(c1ccccc1)C(C)C)N(C)C (centres undefined) | -2.77% | –
33 | CCOC(=O)CN1CCCC1=O | 12.9% | –
34 | CC(C)(C)NCC(O)COc1ccccc1OCC1CCCO1 (centres undefined) | 0.297% | –
35 | CCN(CC)CC(=O)Oc1ccc(NC(C)=O)cc1 | -1.91% | –
36 | COC(=O)/C=C(/C)N | -0.159% | –
37 | C#Cc1ccc(-c2ccccc2F)cc1 | 0% | –
38 | NS(=O)(=O)c1cc(C(=O)NN2C[C@H]3[C@H]4CCC(C4)[C@H]3C2)ccc1Cl | 6.17% | –
39 | Cc1[nH]cnc1-c1ccc(Cl)cc1 | 25.2% | –
40 | c1ccc2c(c1)CCc1ccccc1N2 | – | 22.4 µM (active)
41 | COC(=O)c1cc(S(N)(=O)=O)ccc1OC | 7.39% | –
42 | CCOc1ccccc1OCC1CNCCO1 (centres undefined) | 14.1% | –
43 | O=C(C1CCCCC1)N1CC(=O)N2CCCc3ccccc3C2C1 (centres undefined) | 0% | –
44 | CCn1ccc(NS(=O)(=O)c2ccc(N)cc2)nc1=O | 4.28% | –
45 | CSCC[C@H](NC(=O)[C@H](Cc1c[nH]c2ccccc12)NC(=O)CCNC(=O)OC(C)(C)C)C(=O)N[C@@H](CC(=O)O)C(=O)N[C@@H](Cc1ccccc1)C(N)=O | 19.6% | –
46 | O=C(O)C(=O)Nc1cccc(-c2nn[nH]n2)c1 | 21.9% | –
47 | COc1ccc(CCC(C)=O)cc1 | 1.6% | –
48 | COc1cc(S(N)(=O)=O)cc(C(=O)O)c1OC | 16.3% | –

system: Tov-21-G; assay: as above; conditions: Gynecologic cancer cell panel viability, ATPlite luminescence, 48 h; series mostly up to 57.5 µM; activity change, negative = cytotoxicity: at the top concentration
How it was run: as §1

Row | SMILES | activity change, negative = cytotoxicity
49 | COCCc1ccccn1 | 4.91%
50 | OC1(c2ccccc2)CCNCC1 | -8.17%
51 | O=C1NC(c2ccccc2)(c2ccccc2)C(=O)N1COP(=O)(O)O | 0.0917%
52 | COC(=O)c1cc(Cl)ccc1OC | 11.8%
53 | COC(=O)CCCCC(CCSS/C(CCO)=C(\C)N(C=O)Cc1cnc(C)nc1N)SC(C)=O (centres undefined) | -3.23%
54 | COc1ccc2nc(SCc3ncc(C)c(OC)c3C)[nH]c2c1 | -13.6%
55 | Cc1ccc(C(C)OC(=O)C2(C)CCC(C(=O)O)C2(C)C)cc1 (centres undefined) | 7.49%
56 | CN(C)CCN1CCN(c2cccc(Cl)c2)C1=O | 1.35%
57 | CCOC(=O)C(=O)CCCCCCl | -9.98%
58 | CCOC(=O)Oc1ccc(CCNC(=O)[C@H](CCSC)NC(C)=O)cc1OC(=O)OCC | 2.95%
59 | COC(=O)c1cc(Cl)c(NC(C)=O)cc1OC | -45.2%
60 | CCN1CCN(c2cc(-c3ccc(F)cc3)c3c(n2)CCCCCC3)CC1 | 3.45%
61 | CCCc1ncc(C(=O)O)s1 | 4.25%
62 | Cc1coc2ccccc2c1=O | 8.95%
63 | O=C1CC2(CCCC2)CC(=O)N1 | 2.94%
64 | COC(=O)/C=C\C(=O)OC | 6.96%
65 | C#CC(C)(CC)OC(=O)c1ccccc1C(=O)O (centres undefined) | 6.22%
66 | O=C(O)Cn1c(=O)n(Cc2ccc(Br)cc2F)c(=O)c2ccc(Cl)cc21 | -1.17%

Row | SMILES | activity change, negative = cytotoxicity
67 | CN1CCN(N)CC1 | 6.27%
68 | CC(CC(C#N)(c1ccccc1)C(C)C)N(C)C (centres undefined) | 4.97%
69 | CCOC(=O)CN1CCCC1=O | -0.439%
70 | CC(C)(C)NCC(O)COc1ccccc1OCC1CCCO1 (centres undefined) | -1.91%
71 | CCN(CC)CC(=O)Oc1ccc(NC(C)=O)cc1 | 5.4%
72 | COC(=O)/C=C(/C)N | 3.87%
73 | C#Cc1ccc(-c2ccccc2F)cc1 | 8.12%
74 | NS(=O)(=O)c1cc(C(=O)NN2C[C@H]3[C@H]4CCC(C4)[C@H]3C2)ccc1Cl | 9.6%
75 | Cc1[nH]cnc1-c1ccc(Cl)cc1 | 3.41%
76 | c1ccc2c(c1)CCc1ccccc1N2 | 2.38%
77 | COC(=O)c1cc(S(N)(=O)=O)ccc1OC | 5.27%
78 | CCOc1ccccc1OCC1CNCCO1 (centres undefined) | -4.5%
79 | O=C(C1CCCCC1)N1CC(=O)N2CCCc3ccccc3C2C1 (centres undefined) | -4.36%
80 | CCn1ccc(NS(=O)(=O)c2ccc(N)cc2)nc1=O | 5.58%
81 | CSCC[C@H](NC(=O)[C@H](Cc1c[nH]c2ccccc12)NC(=O)CCNC(=O)OC(C)(C)C)C(=O)N[C@@H](CC(=O)O)C(=O)N[C@@H](Cc1ccccc1)C(N)=O | 4.13%
82 | O=C(O)C(=O)Nc1cccc(-c2nn[nH]n2)c1 | -0.0361%
83 | COc1ccc(CCC(C)=O)cc1 | 19.4%
84 | COc1cc(S(N)(=O)=O)cc(C(=O)O)c1OC | 5.54%
